Shown are actives, neighbours in structure and some others; about 3.7% of the full set was active somewhere.
V-ATPase pHluor = regulators of yeast V-ATPase proton pumping, primary screen, pHLuorin cytosolic pH fluorescence | S. cerevisiae | response, % at 10 µM | hit rate 0.37% among 350,000 | AID 504577, 2011; in the data active means response mostly above about 7.3%, no sharp cut-off; inactive means mostly below about 5.4%; further: actives read high
PfHsp90 set2 = growth inhibition of PfHsp90-expressing yeast, primary screen, antimalarial PfHsp90 inhibitor project, S. cerevisiae, BacTiter-Glo luminescence, single point, set 2; BacTiter-Glo ATP, 48 h; yeast lacking PDR1 and PDR3 efflux regulators; hit rate 0.32% among 310,000; inhibition, % at 9.4 µM;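 active means every replicate shows inhibition above about 80%, whatever the replicate mean, limit read from the data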;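 further: 0% = DMSO neutral controls and 100% = 20 µM radicicol positive controls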
tim23-1 inh = growth inhibitors of tim23-1 mutant yeast, primary screen, luminescence, uHTS. S. cerevisiae tim23-1 growth, BacTiter-Glo luminescence, 24 h. inhibition, % at 20 µM. hit rate 1.3% among 330,000;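 active means growth inhibition of the mutant yeast at or above 50%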;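 further: temperature-sensitive mutant grown at 25 °C; plate controls were DMSO-treated mutant yeast for no effect and medium wells lacking yeast for full effect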
TIM10 inh = growth inhibitors of isogenic TIM10 control yeast, primary screen, counter-screen for tim10-1 yeast inhibitor project, luminescence, uHTS; S. cerevisiae TIM10 strain growth, BacTiter-Glo luminescence, 24 h; inhibition, % at 10 µM; hit rate 1.4% among 330,000; AID 463195, 2010;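 active means inhibition of 40% or more at the single tested concentration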;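 further: wild-type TIM10 isogenic control strain grown at permissive 25 °C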
tim10-1 inh = growth inhibitors of tim10-1 mutant yeast, primary screen, luminescence, uHTS; S. cerevisiae tim10-1 ts strain growth, BacTiter-Glo, 24 h; inhibition, % at 20 µM; hit rate 2.2% among 330,000; AID 463190, 2010;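 active means inhibition of at least 40%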;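 further: mutant grown at 25 °C; 0% = DMSO wells with yeast and 100% = wells holding no yeast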
tim10-1 conf = growth inhibitors of tim10-1 mutant yeast, confirmation, single concentration, luminescence, S. cerevisiae; shares compounds with tim10-1 inh; S. cerevisiae tim10-1 ts strain growth, BacTiter-Glo, 24 h; inhibition, % at 20 µM; hit rate 56% among 7,400; AID 463213, 2010;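 active means inhibition of yeast growth at or above a set limit in either of two repeat tests at 20 µM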;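 further: tim10-1 mutant grown at permissive 25 °C to find synthetic lethal compounds; 0% = DMSO yeast wells and 100% = medium wells without yeast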
Numbers without * were called inactive; . = not tested or not shown.

SMILES	V-ATPase pHluor	PfHsp90 set2	tim23-1 inh	TIM10 inh	tim10-1 inh	tim10-1 conf
C=CCn1c(N)c(C(=O)Nc2cccc(C)c2)c2nc3ccccc3nc21	-5	-10	11	28	61*	49*
N/C(=N\NC(=O)c1cccs1)c1cc2ccccc2oc1=O	0	-13	44	32	19	.
O=c1c2ccccc2c(-c2n[nH]c(=S)o2)nn1Cc1ccccc1	-4	-60	2	14	9	.
N/C(=N\OC(=O)c1ccc2ccccc2c1)c1ccc(Br)cc1	-2	-20	9	13	28	.
Nc1nc(Nc2cccc(C(F)(F)F)c2)nc(C(F)(F)F)n1	3	45	42	39	44*	35*
CCCSc1oc(-c2ccco2)nc1S(=O)(=O)c1ccccc1	-1	18	33	25	43*	20
Cc1cc(OCC(=O)O/N=C(\N)c2ccccc2)ccc1Cl	3	-2	.	.	.	.
COc1ccc(CC(=O)OCC(=O)NC(=O)NC23CC4CC(CC(C4)C2)C3)cc1	-1	7	36	30	40*	12
CCc1cc2cc(C)cc(C)c2nc1SCC(=O)N1CCN(C(=O)c2ccco2)CC1	-1	-3	20	-8	3	.
COc1ccc(-c2nn(-c3ccccc3)cc2/C=N/O)cc1OC	-7	-12	27	18	21	.
O=C1c2ccccc2CC1Sc1nnc(-c2ccncc2)o1 (configuration not stated)	-4	.	16	-10	18	.
O=C(CCCNc1ccccc1)N/N=C/c1cccs1	0	-9	-4	3	-4	.
O=C(NCc1ccco1)c1ccc([N+](=O)[O-])o1	1	.	29	-7	42*	28
NNc1nc2c(F)cc(F)cc2s1	15	-62	45	26	41*	18
S=C(Nc1ccc(Cl)cc1)c1nc2ccccc2[nH]1	2	-11	36	38	49*	36*
COc1ccc2c(c1)cc(C(=O)N[C@@H](Cc1ccccc1)C(=O)O)n2C	-2	37	22	-5	29	.
COc1cc(/C=C/C(=O)CC(=O)/C=C/c2ccc(O)c(OC)c2)ccc1O	-4	-3	42	29	40	39*
Cc1c(OCC(=O)N2CCC(C(=O)O)CC2)ccc2c1oc(=O)c1ccccc12	1	-4	6	-4	-7	.
Cc1ccc(S(=O)(=O)/N=C2/C=C(C3C(=O)CC(C)(C)CC3=O)C(=O)c3ccccc32)cc1	-2	0	27	17	41*	29
CSc1ncc(Cl)c(C(=O)Nc2ccc(C)c(C)c2)n1	1	-26	24	8	26	.
CCNc1ccc(Br)cc(C(=O)/C=C/c2c(Cl)cccc2Cl)c1=O	0	29	33	39	55*	49*
Cc1ccccc1N=Nc1c(C)[nH]n(C(N)=S)c1=O	-7	18	31	31	41*	26
COc1ccc(S(=O)(=O)NNC(=O)C(=O)NNc2ccccn2)cc1	5	-31	7	-19	-3	.
CCN(CC)S(=O)(=O)c1ccc2oc(C(=O)NCc3ccc(F)cc3)c(C)c2c1	4	6	32	32	44*	39*
Cc1csc(=N)n1-c1ccc(Cl)cc1	1	-9	40	19	48*	23
SMILES	V-ATPase pHluor	PfHsp90 set2	tim23-1 inh	TIM10 inh	tim10-1 inh	tim10-1 conf
COc1ccc(-c2c[n+]3c4n2CCCCC4=C(c2ccccc2)C3)cc1	-1	.	37	36	45*	17
Cc1c(C)n(Cc2ccccc2)c2ccc(C(=O)OCCN(C)C)cc12	-1	1	26	36	41*	43*
CCOC(=O)NC1=NCC(C)(C)S1	-3	4	.	.	.	.
Cc1[nH]c2ccc(F)cc2c1CCN(Cc1ccncc1)C(=S)Nc1ccc(F)cc1	0	-11	30	-4	42*	7
Cc1ccc(Sc2ccc(CN3CCCC3)cc2[N+](=O)[O-])cc1	-4	23	18	6	17	.
COC(=O)c1cccnc1-n1c(=O)c2cccnc2n(Cc2cccc([N+](=O)[O-])c2)c1=O	0	-4	20	-1	12	.
COc1ccc(S(=O)(=O)N(C)C[C@H]2OCc3cnnn3CCCC(=O)N([C@@H](C)CO)C[C@H]2C)cc1	-3	.	.	.	.	.
COc1ccc(CN2C(=O)c3cccnc3C2=O)cc1S(=O)(=O)N(C)Cc1ccco1	3	15	6	14	12	.
S=C(c1ccc(N2CCCC2)c(Br)c1)N1CCCCC1	-2	8	29	18	45*	21
CN(C)CCN(C(=O)c1ccc(S(=O)(=O)N2CCCC2)cc1)c1nc2ccc(Br)cc2s1	2	-28	16	15	16	.
O=C1N/C(=C/c2ccc(N3CCOCC3)o2)C(=O)N1c1cccc(Cl)c1	-4	-20	18	4	43*	36*
CCN1CCN(C(=O)/C=C/c2ccc(C)o2)CC1	3	9	-3	4	-2	.
Cn1c(-c2ccc3c(c2)OCO3)cc(=O)c2ccccc21	-2	-16	11	0	12	.
CC(C)c1ccc(NC(=O)N2CCN(S(=O)(=O)c3ccccc3)CC2)cc1	1	-16	22	5	41*	15
c1ccc(CNc2ncnc3sc4c(c23)CCCC4)nc1	-2	13	42	-7	45*	36*
C=CCNC(=S)N/N=C(\C)c1ccc(OC)cc1	.	-7	7	20	41*	14
Cc1sc(NC(=O)C2C3CCC(O3)C2C(=O)O)nc1-c1ccc(CC(C)C)cc1 (configuration not stated)	4	-9	27	19	41*	13
COc1cccc(Cn2cc(-c3cccc(C(F)(F)F)c3)nn2)c1	1	-20	-10	-1	42*	23
CCN(CC)C(=O)CSc1nsc(SCC(=O)N(CC)CC)c1C#N	1	0	0	-2	1	.
